Results filed as inconclusive are left out. Where a call stands in place of a potency, no number is given. Calls of active or inactive are those of the source. Calls come from the whole dose curve; as a rule, active = well fitted cell-killing curve with a large enough effect; inconclusive = small, poorly fitted or top-dose-only effect, or effect the other way; inactive = no such curve, though single readings can be large or run the other way. Non-standard residues stand in square brackets, D forms with d. Residues, ends and D or L forms follow the SMILES beside them. *: point of attachment. Nva = CCC[C@H](N)C(=O)O; Cbz = O=C(OCc1ccccc1)*
Assay: Quantitative High-Throughput drug screen in 47 multiple myeloma cell lines against the NCATS MIPE library collection: KMS27_JCRB cell viability assay (AID 1918970); note: nearly all actives have a fitted effect of over 30% in size
Conditions: KMS27 myeloma cells, CellTiter-Glo ATP viability, 48 h; viability (% of DMSO): at 45.8 µM (top of the series)
From the text: PI: Beverly A. Mock Ph.D.
Laboratory of Cancer Biology and Genetics,
Center for Cancer Research, National Cancer Institute,
National Institute of Health, Bethesda, Maryland
Drug resistance and disease progression are common in multiple myeloma (MM) patients, underscoring the need for new therapeutic combinations. […] We hypothesized that effective combinations would reduce MYC expression and enhance p16 activity. […] These preclinical data identify potentially useful drug combinations for evaluation in drug-resistant MM and reveal potential mechanisms of combined drug sensitivity.
Described herein is the primary MIPE qHTS used to cherrypick compounds. Validated compounds were then further tested for potential synergistic activiy.
[1] Peat TJ, Gaikwad SM, Dubois W, Gyabaah-Kessie N, Zhang S, Gorjifard S, Phyo Z, Andres M, Hughitt VK, Simpson RM, Miller MA, Girvin AT, Taylor A, Williams D, D'Antonio N, Zhang Y, Rajagopalan A, Flietner E, Wilson K, Zhang X, Shinn P, Klumpp-Thomas C, McKnight C, Itkin Z, Chen L, Kazandijian D, Zhang J, Michalowski AM, Simmons JK, Keats J, Thomas CJ, Mock BA. Drug combinations identified by high-throughput screening promote cell cycle transition and upregulate Smad pathways in myeloma. […] Epub 2023 Jun 24. PMID: 37356470; PMCID: PMC10408729.
SEQUENCE No. (e.g., 1, 2, 3, etc.); […] (e.g., Cells, Incubation, Reagent, etc.); VALUE and DESCRIPTION.
1; Cells; 5 uL; white, solid bottom 1536-well Greiner assay plate.
2; Compounds; 23 nL; Kalypsis pin tool (Wako USA) equipped with a 1536-well pin head to transfer to the assay plates.
3; Incubation; 48 hours; 37C incubation.
4; Reagent;5uL; CellTiter Glo (Promega).
5; Detector; 425V; Luminescence; Viewlux PerkinElmer.
NOTES (numbers refer to Sequence numbers above)
1. The cell-based screening methods employed in this study were like those previously published. Briefly, the corresponding myeloma cell lines were screened in 1,536-well plates with 500 cells, 5-uL per well for inhibition of cell viability (assessed by measuring ATP levels with CellTiterGlo).
2. NCATS MIPE 4.0 library of approved and investigational drugs were added using the Kalypsis pin tool. Wells treated with DMSO only for 100% viability and media only wells for 0% viability were used as controls.
3. The assay plates were covered and incubated for 48 hours in a 37C, 5% CO2 incubator with controlled humidity.
4. After 48 hours, CellTilter-GloTM luminescent substrate mix (Promega) reagent was added to the assay plate and plates we incubated for 5 min at room temperature.
5. Signal was measured as median relative luminescence units on a ViewLux (PerkinElmer) multiplate reader.
[1] Heske CM, Davis MI, Baumgart JT, Wilson K, Gormally MV, Chen L, Zhang X, Ceribelli M, Duveau DY, Guha R, Ferrer M, Arnaldez FI, Ji J, Tran HL, Zhang Y, Mendoza A, Helman LJ, Thomas CJ. Matrix Screen Identifies Synergistic Combination of PARP Inhibitors and Nicotinamide Phosphoribosyltransferase (NAMPT) Inhibitors in Ewing Sarcoma. Clin Cancer Res. 2017 Dec 1;23(23):7301-7311. doi: 10.1158/1078-0432.CCR-17-1121. Epub 2017 Sep 12. PMID: 28899971; PMCID: PMC6636827.
Potency is the fitted concentration of half-maximal effect.

Row | Compound | Potency
1 | N#Cc1cc(NC(=O)Nc2nnc(-c3ccncc3)s2)ccc1-c1cn[nH]c1 | inactive
2 | CCn1c(=O)c2c(nc(C=Cc3ccc(OC)c(OC)c3)n2C)n(CC)c1=O | 11.8 µM (active)
3 | CCC[C@@H](C=O)NC(=O)[C@H](CC(C)C)NC(=O)[C@H](CC(C)C)NC(=O)OCc1ccccc1 (Cbz-Leu-Leu-[Nva]-aldehyde) | 0.332 µM (active)
4 | Cn1cnc2c(F)c(Nc3ccc(Br)cc3F)c(C(=O)NOCCO)cc21 | 0.0074 µM (active)
5 | Oc1ccc([C@@H]2Oc3ccc(O)cc3[C@@H]3CCC[C@@H]32)cc1 | inactive
6 | CCCNS(=O)(=O)Nc1ncnc(OCCOc2ncc(Br)cn2)c1-c1ccc(Br)cc1 | inactive
7 | C[C@@H]1CC[C@@]2(OC1)OC1CC3C4CC=C5CC(O)CCC5(C)C4CCC3(C)C1[C@@H]2C (stereo not given in full) | inactive
8 | CCOC(=O)C1=C(C)NC(=S)NC1c1cccc(O)c1 (stereo not given) | 0.0469 µM (active)
9 | CNC(=O)c1ccc(Nc2cc(Nc3ccccc3S(=O)(=O)C(C)C)c3cc[nH]c3n2)nc1 | 2.09 µM (active)
10 | COc1ccc([C@@H]2CNC(=O)C2)cc1OC1CCCC1 | 26.4 µM (active)
11 | CC(C)NC[C@@H](C(=O)N1CCN(c2ncnc3c2[C@H](C)C[C@H]3O)CC1)c1ccc(Cl)cc1 | 1.87 µM (active)
12 | O=C1NC(O)CCN1[C@@H]1O[C@H](CO)[C@H](O)[C@H]1O (stereo not given in full) | inactive
13 | CC(C)OC(=O)[C@H](C)N[P@](=O)(OC[C@H]1O[C@@H](n2ccc(=O)[nH]c2=O)[C@](C)(F)[C@H]1O)Oc1ccccc1 | inactive
14 | CC(C)Oc1ccc(C(=O)N[C@H](CNC(=O)CN(C)C)Cc2ccc(-c3cn4cccc([C@H](C)O)c4n3)cc2)cc1Cl | 0.833 µM (active)
15 | C=CC(=O)N1CCc2ccc(-n3c(=O)ccc4cnc5ccc(-c6cnn(C)c6)cc5c43)cc21 | 2.96 µM (active)
16 | CC(=O)OC[C@@H]1O[C@@H](n2ccc(=O)[nH]c2=O)[C@H](OC(C)=O)[C@H]1OC(C)=O | inactive
17 | NC(=O)Nc1sc(-c2ccc(F)cc2)cc1C(N)=O | 0.166 µM (active)
18 | O=C1c2c(O)cccc2[C@@H]([C@@H]2O[C@H](CO)[C@@H](O)[C@H](O)[C@H]2O)c2cc(CO)cc(O)c21 | inactive
19 | Nc1nc(N)c2nc(-c3cccc(O)c3)c(-c3cccc(O)c3)nc2n1 | 4.18 µM (active)
20 | Nc1cccc2c1C(=O)N(C1CCC(=O)NC1=O)C2=O (stereo not given) | inactive

Row | Compound | Potency
21 | CC(=O)ON=C1C(c2c(O)[nH]c3cc(Br)ccc23)=Nc2ccccc21 | 6.62 µM (active)
22 | C#C[C@]1(O)CC[C@@H]2[C@@H]3CCc4cc(O)ccc4[C@H]3CC[C@@]21C | 16.6 µM (active)
23 | O=c1[nH]c(=O)n([C@H]2C[C@@H](O)[C@@H](CO)O2)cc1C=CBr | inactive
24 | Oc1cc2c(cc1O)C1c3ccc(O)c(O)c3OCC1(O)C2 (stereo not given) | inactive
25 | N#CC(=C(O)c1ccc(Cl)cc1Cl)c1nc2cc(Cl)ccc2c(=O)[nH]1 | inactive
26 | CC(C)(O)Cn1c(NC(=O)c2ccc(-c3cn[nH]c3)s2)nc2cc(CN3CCOCC3)ccc21 | 0.372 µM (active)
27 | NC(=O)c1ncn([C@@H]2O[C@H](CO)[C@@H](O)[C@@H]2O)c1N | inactive
28 | CN[C@H]1[C@@H](O)[C@@H]2O[C@@H]3O[C@H](C)CC(=O)[C@]3(O)O[C@@H]2[C@@H](NC)[C@H]1O | 0.332 µM (active)
29 | O=C(c1ccc(F)cc1)N1CCC[C@H](c2nc(-c3ccc(F)cc3)no2)C1 | inactive
30 | CC(=O)N[C@H]1[C@@H]([C@H](O)[C@H](O)CO)OC(C(=O)O)=C[C@@H]1N=C(N)N | inactive
31 | O=C(Nc1cccc(Nc2ncc(Br)c(NCCc3cnc[nH]3)n2)c1)N1CCCC1 | inactive
32 | Cn1cc(C[C@@H](N)C(=O)O)c2ccccc21 | inactive
33 | Cc1cc(Nc2ncc3c(n2)N(C)C(=O)N(c2cc(NC(=O)c4cccc(C(F)(F)F)c4)ccc2C)C3)n(C)n1 | 1.87 µM (active)
34 | CCOC(=O)[C@@H](N)Cc1ccc(-c2cc(O[C@H](c3ccc(Cl)cc3-n3ccc(C)n3)C(F)(F)F)nc(N)n2)cc1 | 10.5 µM (active)
35 | OCC(O)C(O)C(O)CO (stereo not given) | inactive
36 | c1cc(CN2CCCNCCNCCCNCC2)ccc1CN1CCCNCCNCCCNCC1 | inactive
37 | CC(=O)OCC(=O)[C@@]1(O)CC[C@H]2[C@@H]3CCC4=CC(=O)CC[C@]4(C)[C@@H]3C(=O)C[C@@]21C | inactive
38 | CCNC(=O)Nc1ccc(-c2nc3c(c(N4CCOC[C@H]4C)n2)CCN(C2COC2)C3)cc1 | 0.59 µM (active)
39 | C#C[C@]1(O)CC[C@@H]2[C@@H]3CCC4=CC(=O)CC[C@@H]4[C@H]3CC[C@@]21CC | inactive
40 | Cc1nc(NC(=O)N2CCC[C@@H]2C(N)=O)sc1-c1ccnc(C(C)(C)C(F)(F)F)c1 | inactive
